Laboratory results reported in PubChem BioAssay (NCATS).
Results filed as inconclusive are left out. Active and inactive are the calls of the source. Calls follow the shape of the dose curve; as a rule, active = well fitted inhibition curve with a large enough effect; inconclusive = small, poorly fitted or top-dose-only effect; inactive = flat fitted curve, though single readings scatter.

What was measured:
Experiment in all cases: qHTS profiling for inhibitors of Plasmodium falciparum proliferation (AID 504749); also: nearly all actives have a fitted effect of over 60% in size
Conditions in all cases: P. falciparum in erythrocytes, SYBR Green DNA, 72 h; series mostly up to 28.7 µM
[1] = system: CP262
Outline: (§1)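 SYBR Green fluorescence of parasite DNA, read after lysis and overnight dark incubation, measured growth over 72 h in erythrocyte culture at 0.3% parasitemia and 2.5% hematocrit. Data normalised to DMSO and 0.29 uM artemisinin, with plate-drift correction.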

[2] = system: CP265
Outline: as §1

[3] = system: CP266
Outline: as §1

[4] = system: CP268
Outline: as §1

[5] = system: CP269
Outline: as §1

[6] = system: CP286
Outline: as §1

[7] = system: CP291
Outline: as §1

[8] = system: CP297
Outline: as §1

[9] = system: CP305
Outline: as §1

[10] = system: CP315
Outline: as §1

[11] = system: CP325
Outline: as §1

[12] = system: CP329
Outline: as §1

[13] = system: CP335
Outline: as §1

[14] = system: DFO2036
Outline: as §1

[15] = system: DIV14
Outline: as §1

[16] = system: DIV17
Outline: as §1

[17] = system: DIV30
Outline: as §1

[18] = system: Dd2
Outline: as §1

[19] = system: ECU
Outline: as §1

[20] = system: FAB9
Outline: as §1

[21] = system: GB4
Outline: as §1

[22] = system: HB3
Outline: as §1

[23] = system: ICS
Outline: as §1

[24] = system: JCK
Outline: as §1

[25] = system: N140
Outline: as §1

[26] = system: P93_24
Outline: as §1

[27] = system: P94_40
Outline: as §1

[28] = system: PAD
Outline: as §1

[29] = system: PC15
Outline: as §1

[30] = system: PC26
Outline: as §1

[31] = system: PC49
Outline: as §1

[32] = system: SC27B
Outline: as §1

[33] = system: TAB109
Outline: as §1

[34] = system: TAB113
Outline: as §1

[35] = system: TAB165
Outline: as §1

[36] = system: W2
Outline: as §1

Measured: Potency

O=C(O)[C@H]1C[C@@H](CP(=O)(O)O)CCN1
inactive: all assays above
